Test results published in article PMC9838217, “Structure of SALL4 zinc finger domain reveals link between AT-rich DNA binding and Okihiro syndrome”.
Residue numbers refer to the chain shown, from its start.

molecular target: T1, SALL4 ZFC4 R900W (HT-SELEX) (Mus musculus, UniProt Q8BX22 870-940, R900W); test: HT-SELEX; high values mean tight binding; details: protein: recombinant; vector His6-GST; dsDNA, one strand shown
T1 sequence: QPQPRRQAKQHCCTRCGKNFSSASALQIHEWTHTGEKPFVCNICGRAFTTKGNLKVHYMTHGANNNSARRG
How it was run: (§1)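 Each canonical k-mer's binding signal is its read fraction expressed as fold change over the initial random library. Reads came from MiSeq sequencing, scanned for 6-mers, after up to 6 triplicate cycles in which purified recombinant mouse SALL4 zinc finger cluster 4 (residues 870–940, 1 µg) bound library DNA (1.5 µg first cycle, 200 ng later) in 100 µl of 10 mM Tris–HCl pH 7.5, 50 mM NaCl, poly(dI-dC), DTT for 10 min at room temperature. Complexes were then Ni2+ bead-captured, washed, PCR-amplified and reselected.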

Row | Sequence | binding signal
1 | CAACTC | 0.92 ± 0.0298 fold-change vs cycle 0
2 | TGACAA | 1.29 ± 0.0235 fold-change vs cycle 0
3 | CGAACA | 0.694 ± 0.0214 fold-change vs cycle 0
4 | ATATTA | 2.59 ± 0.139 fold-change vs cycle 0
5 | AGAACA | 1.39 ± 0.0297 fold-change vs cycle 0
6 | ATGATC | 1.46 ± 0.0896 fold-change vs cycle 0
7 | CGCATA | 0.499 ± 0.00702 fold-change vs cycle 0
8 | CTCAGC | 0.414 ± 0.0118 fold-change vs cycle 0
9 | CAGAGA | 0.92 ± 0.0161 fold-change vs cycle 0
10 | ATGCTC | 0.754 ± 0.0376 fold-change vs cycle 0
11 | CGATAC | 0.793 ± 0.033 fold-change vs cycle 0
12 | ACTGCT | 0.797 ± 0.0817 fold-change vs cycle 0
13 | CCTGAA | 0.933 ± 0.0447 fold-change vs cycle 0
14 | ACTGTA | 1.49 ± 0.0592 fold-change vs cycle 0
15 | ACATCT | 1.46 ± 0.0394 fold-change vs cycle 0
16 | CAATGA | 1.47 ± 0.0677 fold-change vs cycle 0
17 | CACGAG | 0.496 ± 0.0211 fold-change vs cycle 0
18 | AATAAG | 2.15 ± 0.175 fold-change vs cycle 0
19 | CCTAGC | 0.434 ± 0.0293 fold-change vs cycle 0
20 | GAAGAA | 1.56 ± 0.142 fold-change vs cycle 0

Row | Sequence | binding signal
21 | CCTAGG | 0.588 ± 0.0412 fold-change vs cycle 0
22 | ACCTCC | 0.625 ± 0.0479 fold-change vs cycle 0
23 | CATAGC | 0.746 ± 0.0368 fold-change vs cycle 0
24 | CTGCAG | 0.373 ± 0.0324 fold-change vs cycle 0
25 | TGAGCA | 0.737 ± 0.0106 fold-change vs cycle 0
26 | AGCTAT | 1.26 ± 0.0563 fold-change vs cycle 0
27 | GAACCC | 0.565 ± 0.0113 fold-change vs cycle 0
28 | ACCTGC | 0.391 ± 0.01 fold-change vs cycle 0
29 | ACCGTG | 0.456 ± 0.013 fold-change vs cycle 0
30 | GAACCA | 0.871 ± 0.0494 fold-change vs cycle 0
31 | AGCAGA | 0.815 ± 0.0131 fold-change vs cycle 0
32 | AATATA | 2.49 ± 0.212 fold-change vs cycle 0
33 | ATTAGC | 1.18 ± 0.016 fold-change vs cycle 0
34 | CACACC | 0.468 ± 0.0362 fold-change vs cycle 0
35 | ACTTAG | 1.56 ± 0.0417 fold-change vs cycle 0
36 | GAATAC | 1.41 ± 0.0467 fold-change vs cycle 0
37 | CCTGTA | 0.915 ± 0.0586 fold-change vs cycle 0
38 | CGGTGA | 0.421 ± 0.0161 fold-change vs cycle 0
39 | CCTTGC | 0.45 ± 0.00496 fold-change vs cycle 0
40 | AAGTGC | 0.63 ± 0.00993 fold-change vs cycle 0

molecular target: T2, SALL4 ZFC4 G921D (HT-SELEX) (Mus musculus, UniProt Q8BX22 870-940, G921D); test: HT-SELEX; high values mean tight binding; details: protein: recombinant; vector His6-GST; dsDNA, one strand shown
T2 sequence: T1 sequence with W31R, G52D
How it was run: as §1

Row | Sequence | binding signal
41 | CAACTC | 0.994 ± 0.018 fold-change vs cycle 0
42 | TGACAA | 1.26 ± 0.0515 fold-change vs cycle 0
43 | CGAACA | 0.787 ± 0.0244 fold-change vs cycle 0
44 | ATATTA | 2.22 ± 0.236 fold-change vs cycle 0
45 | AGAACA | 1.34 ± 0.0563 fold-change vs cycle 0
46 | ATGATC | 1.48 ± 0.0835 fold-change vs cycle 0
47 | CGCATA | 0.636 ± 0.061 fold-change vs cycle 0
48 | CTCAGC | 0.525 ± 0.071 fold-change vs cycle 0
49 | CAGAGA | 0.951 ± 0.0212 fold-change vs cycle 0
50 | ATGCTC | 0.845 ± 0.0337 fold-change vs cycle 0
51 | CGATAC | 0.902 ± 0.0425 fold-change vs cycle 0
52 | ACTGCT | 0.89 ± 0.0309 fold-change vs cycle 0
53 | CCTGAA | 0.951 ± 0.0276 fold-change vs cycle 0
54 | ACTGTA | 1.38 ± 0.111 fold-change vs cycle 0
55 | ACATCT | 1.4 ± 0.0574 fold-change vs cycle 0
56 | CAATGA | 1.4 ± 0.0741 fold-change vs cycle 0
57 | CACGAG | 0.599 ± 0.0729 fold-change vs cycle 0
58 | AATAAG | 1.86 ± 0.227 fold-change vs cycle 0
59 | CCTAGC | 0.55 ± 0.055 fold-change vs cycle 0
60 | GAAGAA | 1.41 ± 0.156 fold-change vs cycle 0

Row | Sequence | binding signal
61 | CCTAGG | 0.669 ± 0.0278 fold-change vs cycle 0
62 | ACCTCC | 0.721 ± 0.0399 fold-change vs cycle 0
63 | CATAGC | 0.844 ± 0.0408 fold-change vs cycle 0
64 | CTGCAG | 0.467 ± 0.0711 fold-change vs cycle 0
65 | TGAGCA | 0.843 ± 0.0202 fold-change vs cycle 0
66 | AGCTAT | 1.27 ± 0.0842 fold-change vs cycle 0
67 | GAACCC | 0.668 ± 0.0409 fold-change vs cycle 0
68 | ACCTGC | 0.516 ± 0.075 fold-change vs cycle 0
69 | ACCGTG | 0.547 ± 0.0682 fold-change vs cycle 0
70 | GAACCA | 0.937 ± 0.0521 fold-change vs cycle 0
71 | AGCAGA | 0.857 ± 0.0135 fold-change vs cycle 0
72 | AATATA | 2.16 ± 0.28 fold-change vs cycle 0
73 | ATTAGC | 1.2 ± 0.034 fold-change vs cycle 0
74 | CACACC | 0.561 ± 0.0498 fold-change vs cycle 0
75 | ACTTAG | 1.42 ± 0.0798 fold-change vs cycle 0
76 | GAATAC | 1.34 ± 0.07 fold-change vs cycle 0
77 | CCTGTA | 0.974 ± 0.0591 fold-change vs cycle 0
78 | CGGTGA | 0.548 ± 0.0673 fold-change vs cycle 0
79 | CCTTGC | 0.554 ± 0.0487 fold-change vs cycle 0
80 | AAGTGC | 0.76 ± 0.0221 fold-change vs cycle 0
